IL1B secr inh – inhibitors of inflammasome signaling (IL-1 beta secretion). THP-1 LPS/ATP IL-1B secretion, AlphaLISA, 16 h; hits give low values. activity change, % at 57.5 µM. 360,000 compounds, 4.7% hits. AID 743279; in the data active = activity change below about -50%; inconclusive = mostly about -30% to -49%; note: % is set by controls: 0 for no effect and ±100 for the full control effect
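Secreted IL-1B measured by AlphaLISA bead assay after 16 h compound exposure of THP-1 cells; compounds (final up to 57.5 uM) added 1 h before LPS (250 ng/mL) and ATP (1.25 mM) stimulation; lower signal means less secretion.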
TDP1 inh – blocks human tyrosyl-DNA phosphodiesterase 1; Q9NUW8; recombinant TDP1, AlphaScreen DNA substrate cleavage; Potency, µM (titrated, usually from 130 µM), for the others: at the highest dose activity change, negative = inhibition, hits mostly inhibitors; 350,000 compounds, 0.28% hits; note: potency is the fitted concentration of half-maximal effect; % is set by controls: 0 for no effect and ±100 for the full control effect; nearly all actives have a fitted effect of over 40% in size
Target sequence (Q9NUW8 whole entry, looked up): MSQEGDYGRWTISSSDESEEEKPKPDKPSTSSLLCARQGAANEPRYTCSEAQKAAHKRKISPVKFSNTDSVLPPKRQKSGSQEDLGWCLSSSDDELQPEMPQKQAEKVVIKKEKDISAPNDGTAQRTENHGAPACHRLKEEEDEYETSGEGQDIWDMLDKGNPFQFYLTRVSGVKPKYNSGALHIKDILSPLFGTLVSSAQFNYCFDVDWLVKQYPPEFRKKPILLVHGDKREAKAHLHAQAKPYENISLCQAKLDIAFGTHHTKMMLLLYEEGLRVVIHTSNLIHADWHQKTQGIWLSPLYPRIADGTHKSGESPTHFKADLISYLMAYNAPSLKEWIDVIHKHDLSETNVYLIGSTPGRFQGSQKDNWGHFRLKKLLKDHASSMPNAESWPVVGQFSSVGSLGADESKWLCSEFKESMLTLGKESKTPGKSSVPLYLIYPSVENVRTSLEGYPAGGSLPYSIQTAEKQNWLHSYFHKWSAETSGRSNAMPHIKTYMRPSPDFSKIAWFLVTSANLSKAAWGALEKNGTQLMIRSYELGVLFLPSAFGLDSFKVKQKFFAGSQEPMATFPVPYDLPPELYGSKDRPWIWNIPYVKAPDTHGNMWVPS
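Signal: AlphaScreen proximity between streptavidin donor and anti-FITC acceptor beads on intact substrate. Reaction: Tdp1 1 nM, substrate 15 nM final, 5 min RT after 15 min compound preincubation.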
TDP1 cell CPT – DT40-hTDP1 cell growth loss with CPT; AID 686979; 420,000 compounds, 12% hits; Potency, µM (top dose mostly 46.2 µM), for inactives: at the highest dose activity change, negative = growth inhibition, actives largely listed as inhibitors; chicken DT40 Tdp1-/-;hTDP1 cells + 20 nM CPT, ATP luminescence, 48 h; note: potency is the fitted concentration of half-maximal effect; % is set by controls: 0 for no effect and ±100 for the full control effect; nearly all actives have a fitted effect of over 55% in size
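Chicken DT40 Tdp1-/- cells stably complemented with human TDP1 were seeded at 400 cells/well in medium containing 20 nM camptothecin, exposed to pin-transferred compounds, and grown at 37 °C for at least 48 hr. Viability was read as ATP luminescence.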
TDP1 cell noCPT – qHTS for Inhibitors of human tyrosyl-DNA phosphodiesterase 1 (TDP1): qHTS in cells in absence of CPT | 420,000 compounds, 15% hits | DT40 Tdp1-/- hTDP1 cells, no CPT, ATP luminescence, 48 h | Potency, µM (series often up to 46.2 µM), inactives show at the highest dose activity change, negative = growth inhibition, hits mostly inhibitors; note: potency is the fitted concentration of half-maximal effect; % is set by controls: 0 for no effect and ±100 for the full control effect; nearly all actives have a fitted effect of over 55% in size
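Camptothecin absent (DMSO only). Human TDP1-complemented DT40 knockout cells, 400 cells/well, 37 °C for minimum 48 hr; ATP measured via CellTiter-Glo, 30 min dark incubation, luminescence.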
TGFb inhibitor – TGF-b pathway inhibition; HepG2 CAGA-GFP TGF-b/SMAD3 reporter, GFP fluorescence, 18 h; TGF-beta stimulated, 500 pg/mL final; Potency, µM (top dose mostly 46.1 µM), without a hit: at the highest dose activity, negative = inhibition, usual class: inhibitors; 410,000 compounds, 1.2% hits; AID 588855; note: potency is the fitted concentration of half-maximal effect; % is set by controls: 0 for no effect and ±100 for the full control effect; nearly all actives have a fitted effect of over 65% in size
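HEPG2 CAGA-GFP, 1000 cells/well; 2 h settle, 37 C; cpd via pin tool; TGF-b 500 pg/mL final; 18 h, 37 C; GFP imaging ex488/em500-530; %Activity normalised to -TGF-b and +DMSO controls; CRC fit, curve class.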
HepG2 tox – counter-screen for TGF-b inhibitors: cytotoxicity in HepG2 cells; HepG2 CAGA-GFP viability, ATP luminescence, 18 h; Potency, µM (top dose mostly 46.1 µM), for the others: at the highest dose activity change, negative = cytotoxicity, actives largely listed as cytotoxic; 410,000 compounds, 0.76% hits; note: potency is the fitted concentration of half-maximal effect
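HepG2 CAGA-GFP cells (1000/well, DMEM with 1% FBS) received compound, then TGF-beta at 500 pg/mL final, and were incubated 18 hours at 37 degrees C. Viability was read by CellTiter-Glo luminescence. Media-only wells were set as complete cell-killing and DMSO as no toxicity.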
The depositor's hits bear a star; ? = inconclusive; nt = no result shown; [ ] = another dose, or the depositor's remark. Most compounds without a hit are left out; they make up all but 18% or so of the library. Unless noted, calls come from the whole dose curve; as a rule, active = well fitted curve in the direction sought with a large enough effect; inconclusive = small, poorly fitted or top-dose-only effect, or another doubt; inactive = no such curve, though single readings can be large; an effect the other way counts as inactive or inconclusive.

SMILES	IL1B secr inh	TDP1 inh	TDP1 cell CPT	TDP1 cell noCPT	TGFb inhibitor	HepG2 tox
CC(Oc1ccc(Cl)cc1Cl)C(=O)NNC(=O)C(=O)N1CCCCC1 (centres undefined)	-6	0%	-4%	6%	2%	10%
FC(F)(F)c1ccc(CN2C[C@@H]3C(c4ccccc4)C4(c5cccnc5)CC3(C4)[C@H]2c2ccccc2)cc1 (some centres undefined)	7	11%	?	?	?	-66%
CN(C)S(=O)(=O)c1cccc(NC(=S)Nc2cc(Cl)cc(Cl)c2)c1	-70*	0%	26µM*	23µM*	?	-11%
COc1ccc(Cl)cc1NC(=O)CN(C)CC(=O)Nc1cc(OC)c(OC)c(OC)c1	0	nt	5.8µM*	4.1µM*	4%	0%
O=C(Nc1ccc2snnc2c1)Nc1cccc2ccccc12	-26	0%	23µM*	?	-4%	0%
COC(=O)c1ccc(N(C(=O)CNC(=O)c2ccco2)C(C(=O)NC2CCCC2)c2ccco2)cc1 (centres undefined)	7	0%	?	23µM*	?	-2%
CCOc1cc(N2CCOCC2)c(OCC)cc1NC(=O)c1c(C)noc1C	-11	4%	-24%	-17%	-15%	7%
Cc1ccc(-c2csc(=Nc3ccccc3)n2CCCO)cc1	nt	16%	16µM*	10µM*	7.1µM*	-68%
COc1ncnc2c1ncn2CC1COC(C)(C)O1 (centres undefined)	-12	nt	4%	2%	-1%	8%
Cc1ccnc(NC(c2ccccc2O)c2oc(CO)cc(=O)c2O)c1 (centres undefined)	9	-1%	-17%	-12%	26%	31%
Cc1ccc(N(Cc2cc3ccccc3[nH]c2=O)C(=O)c2cccs2)cc1C	-28	2%	?	18µM*	-10%	-15%
CC(=O)OCC(NC(=O)C(COCc1ccccc1)NC(=O)OC(C)(C)C)C1OC(n2cc(C)c(=O)[nH]c2=O)C(OC(C)=O)C1OC(C)=O (centres undefined)	nt	5%	nt	nt	3%	0%
Cc1cc(-n2c(C)nc3ccccc3c2=O)ccc1NC(=O)c1ccccc1[N+](=O)[O-]	nt	0%	18µM*	16µM*	?	-22%
CCOc1cccc(/C=N/NC(=S)Nc2ccccc2[N+](=O)[O-])c1O	147	7%	9.2µM*	8.2µM*	?	-47%
COc1cc(CCNC2=CC(=O)c3ncccc3C2=O)ccc1O	-71*	nt	4.6µM*	5.8µM*	?	2.5µM*
Cn1c(=O)oc2cc(S(=O)(=O)N3CCCC(C(=O)NCCc4ccc(Cl)cc4)C3)ccc21 (centres undefined)	nt	9%	-3%	?	-15%	-2%
CCC(=O)N1CCN(c2ccc(NC(=O)COc3ccc(CC)cc3)cc2)CC1	-9	-1%	-19%	21µM*	-1%	-10%
CN(CC(=O)Nc1cccc(F)c1)C(=O)c1cc(S(=O)(=O)N2CCCCC2)ccc1N1CCOCC1	-11	0%	-3%	?	6%	-6%
Cc1ccc2nc(NC(=O)CSc3cc(C)[nH]c(=O)n3)sc2c1	nt	-5%	8%	-1%	7%	-14%
Cc1cc(F)ccc1S(=O)(=O)Nc1ccccc1C(=O)NCc1ccccn1	12	5%	4%	-9%	12%	9%
CCOC(=O)c1nnn2c1nc(SCC(C)=O)c1ccccc12	6	0%	1%	?	-17%	5%
CC(C)(C)CC(C)(C)c1cc(Cc2cc(C(C)(C)CC(C)(C)C)cc(-n3nc4ccccc4n3)c2O)c(O)c(-n2nc3ccccc3n2)c1	nt	nt	6%	-2%	nt	nt
O=C1N(Cc2cccc(Cl)c2)C[C@@H]2C[C@@H](c3cccc4ncccc34)N3CCC[C@@]123	-74*	-5%	23µM*	23µM*	?	-23%
O=C(c1ccccc1)c1ccc(OCCCCN2CCCCC2)cc1	-11	0%	-18%	-1%	0%	-9%
CC(C)(C)OC(=O)N1CCN(/[N+]([O-])=N/Oc2ccc([N+](=O)[O-])cc2[N+](=O)[O-])CC1	nt	nt	nt	nt	?	-100%
SMILES	IL1B secr inh	TDP1 inh	TDP1 cell CPT	TDP1 cell noCPT	TGFb inhibitor	HepG2 tox
CCOC(=O)C1=C(C)OC(=Cc2ccccc2)C1=O	32	nt	-106%	0.0092µM*	-5%	0%
O=C1CN2Cc3c(ccc(Cl)c3Cl)N=C2N1	13	9%	-2%	1%	20%	-6%
COc1ccc(N(CC(=O)Nc2ccc(C)c(C)c2)C2=NC3CS(=O)(=O)CC3S2)cc1 (centres undefined)	-14	nt	12%	-1%	10%	-7%
C[n+]1cccc(C2C(C#N)=C(N)Oc3c2ccc2ccccc32)c1 (centres undefined)	41	nt	?	?	11%	7%
CCOC(=O)N1CCC(n2c(SCC(=O)NCc3ccco3)nc3ccsc3c2=O)CC1	33	0%	23µM*	18µM*	?	1%
O=C(/C=C/c1cn(CC(O)CN2CCOCC2)c2ccccc12)c1cccs1 (centres undefined)	nt	4%	nt	nt	nt	nt
COc1cc(C(=O)N2CCCC(c3cc(C(=O)NCc4ccccc4)no3)C2)cc(OC)c1C (centres undefined)	-26	nt	?	?	-15%	-32%
CNC(=O)c1ccsc1NC(=O)C1CCN(S(=O)(=O)c2ccc(Cl)s2)CC1	23	0%	16µM*	?	2%	-24%
N=c1oc2cc(O)ccc2cc1C(=O)Nc1ccc(Cl)cc1	-89*	nt	?	8%	11%	9%
COc1cccc(C(=O)N2CCN(c3nc4cc(C)cc(C)c4cc3C#N)CC2)c1	-22	nt	23µM*	16µM*	3%	-5%
COC(=O)[C@@]12CCCN1[C@H](c1ccc(-c3ccccc3)c(OC)c1)[C@H]1C(=O)N(C)C(=O)[C@H]12	7	4%	?	-29%	-27%	-3%
Cc1cccc(OCC(=O)Nc2ccc3oc(-c4ccccc4F)nc3c2)c1	nt	-11%	?	?	-19%	-34%
CCOC(=O)C1=CCC(c2ccccc2)N(S(=O)(=O)c2ccccc2C)C1 (centres undefined)	10	nt	?	23µM*	?	-3%
Cc1ccc(N/C(N)=N/c2nc3c(c(=O)[nH]2)CCCC3)c(C)c1	-20	4%	13µM*	12µM*	7%	-17%

High-throughput results: PubChem BioAssay, National Center for Advancing Translational Sciences (NCATS)
